In general, % Inhibition refers to the change of the read-out against control, counted positive when it falls.

Molecules are shown by their SMILES. Among all 4,800 compounds or so, about 410 (8.5%) showed an effect of 50% or more. The full list was thinned out, with strong results kept by preference.

In the assay the test system is Plasmodium falciparum. Put plainly: Confirmatory screen in NF54 pLDH assay, in single point, at 2uM, 72h. Format: functional, Erythrocyte. As to conditions: timepoint 72 hour.
`Cc1cccc(N2CCN(C(=O)CCC3=Nc4cc(C(F)(F)F)ccc4S(=O)(=O)N3)CC2)c1C`: the “% Inhibition” value turned out to be 12%.

With `CCC(=O)O[C@@]1(c2ccc(C3CC3)cc2)CCCN(Cc2ccccc2)C1`, the “% Inhibition” value is -1%. The value for `O=C(NCCc1ccc(O)cc1)c1ccc2n[nH]c(=O)n2c1` was -20%; that for `COc1cc(C(C)(C)C)c(OCC(=O)N(c2ccccc2)c2ccccc2)cc1C(C)(C)C` was 7%. The value for `Nc1ccc(Cc2nnc3n2CCC3)cc1` was 8%; that for `c1cc2c(cc1[C@H]1NCCCCCCO1)OCO2` was -5%; that for `COc1ccc(NC(=O)CC(C)(C)CC(=O)O)cc1` was 10%. Under `COC(C)(C)c1nc(Cn2cnc3ccccc32)no1` stands 6%.

In the case of `Oc1cc(CC[C@H]2CCCCN2)cc(-c2cnc3ccccc3n2)c1`, the “% Inhibition” value came out at 80%. Under `Brc1cncnc1NC1CC1` stands 9%; under `O=C(CN1C(=O)C[C@H](Cc2ccc(F)cc2)C1=O)N1CCNC1=O`, 9%. The value for `O=S(=O)(c1ccc(Br)o1)N1CCCC[C@H]1c1ncc[nH]1` was -20%; that for `Cc1cc(C)n(S(=O)(=O)c2cccc3cccnc23)n1` was -10%. The value for `CCc1ccccc1Nc1nc(C)c(C(=O)NCc2cccnc2)s1` was -22%; that for `CN(C)c1ccc(C(=O)N2CC[C@H]3NC(=O)N(Cc4ccccc4)C(=O)[C@H]32)cc1` was -5%; that for `CN(C(=O)CN(CCO)c1ccc(Br)cc1)C1CC1` was 2%.

In the case of `Oc1ccc(-n2c(-c3ccccc3)ccc2-c2ccccc2)cc1`, the “% Inhibition” value is on record as 12%. On to `CCNc1nc(C)cc(Nc2ccc(NC(=O)c3cc(C)ccc3C)cc2)n1`, for which the “% Inhibition” value worked out at 99%.

With `C=Cn1cc[n+](CC(=O)c2ccc(-c3ccccc3)cc2)c1`, the “% Inhibition” value is 51%.

Consider `CCCOc1cc(=O)c(C(=O)N2CCCC2)nn1-c1ccc(C)cc1`, for which the “% Inhibition” value is on record as 0%. Regarding `COc1ccc(OC)c(CCNC(=O)Cn2ccc3cc(S(=O)(=O)N4CCCC4)ccc32)c1`, the “% Inhibition” value is 11%. The value for `O=C(O)CCCC(=O)NCCc1ccc(Cl)cc1` was -19%; that for `CN(C)CCCNc1nc(N2CCCC2)c2c(c1C#N)CCN(C)C2` was 14%.

For the molecule `O=C(Cc1nnc2ccc(C(=O)Nc3ccccc3)cn12)Nc1ccc(F)cc1`, the “% Inhibition” value is reported as 8%. Under `CC1CC(C)CN(C(=O)c2cc(NC(=O)c3ccccc3)n(C)n2)C1` (stereo not drawn) stands -14%. The value for `O=C(c1cccc(C(=O)N2CCN(C(c3ccccc3)c3ccccc3)CC2)c1)N1CCN(C(c2ccccc2)c2ccccc2)CC1` was 26%; that for `O=C(Nc1ccc(N2CCCCCC2)cc1C(=O)O)c1ccc(Cl)cc1` was 9%. The value for `COc1cccc(-c2cc(O)cc(CC[C@H]3CCCCN3)c2)n1` was 89%; that for `Cc1nc(-c2ccc3[nH]c(=O)[nH]c3c2)cs1` was 9%; that for `C[C@H](OC1CCCCCC1)C(=O)Nc1nc(C(N)=O)cs1` was -11%. In the case of `CNCCc1c(-c2ccccc2)[nH]n(-c2ccccc2)c1=O`, the “% Inhibition” value is recorded as 69%. The value for `COCCCNC(=O)c1cncc(Br)c1` was -2%. With `CN(C)Cc1ccc(NC(=O)c2cc(F)cc3c(=O)c4cc(F)ccc4[nH]c23)cc1`, the “% Inhibition” value stood at 95%. On to `COc1cc([C@H]2CC(=O)Nc3c2cnn3C)ccc1OCc1ccccc1`, for which the “% Inhibition” value worked out at -8%. Regarding `CCc1cccc(NC(=O)C2CCN(c3c(C)n(-c4ccccc4)c(=O)n(CC(C)C)c3=O)CC2)c1`, the “% Inhibition” value was 5%. The value for `c1csc(CNC2CCCCCCC2)c1` was -2%. The value for `CNc1nc(NCCc2ccccc2)nc2ccccc12` was 92%. Under `Cc1nc2sc(C(=O)Nc3ccc4ccccc4c3)c(N)c2c(C)c1C` stands 9%; under `Cn1c(-c2ccc(Cl)c(Cl)c2)c[n+](CC(=O)c2ccc(-c3ccccc3)cc2)c1N`, 9%; under `CCc1nn2c(c1-c1ccc(C)cc1)NC(=O)C[C@H]2C(=O)O`, 12%.

Turning to `O=c1c2ccccc2nc2cc(-c3ccc(O)cc3)c(-c3ccccc3)nn12`, the “% Inhibition” value is reported as 28%. Under `CCN1CCN(c2cccc(NC(=O)c3ccc4[nH]c5ccccc5c(=O)c4c3)c2)CC1` stands 100%; under `COc1ccccc1CNC(=O)c1cnn2c3c(cnc12)CCCC3`, -2%; under `N#CC1(c2ccccc2)c2ccccc2C(=O)c2ccccc21`, -4%. Under `CC[C@@H](CO)NCc1cccc(OC)c1OCC(=O)NC(C)(C)C` stands -12%. Under `Cc1c(C)n(C[C@H](O)Cn2c(C(F)(F)F)nc3ccccc32)c2c(Cl)cccc12` stands -15%; under `CCOc1ccc(C/C(=C/N)c2nc(-c3ccc(Cl)cc3)cs2)cc1`, 15%; under `CCN1CCN(C(=O)c2ccccc2N2CCC(NC(=O)c3cccc(Br)c3)CC2)CC1`, 40%.

Turning to `CCN1c2cc(C(=O)N3CCCCC3)ccc2C(=O)N2CCCCC[C@H]21`, the “% Inhibition” value is 6%. The value for `Cc1c[nH]c(=O)n1-c1ccc(C(=O)NCCc2cc(F)cc(F)c2)cc1` was 10%. The value for `C[C@H]1CS(=O)(=O)N(c2ccc(C(=O)Nc3ccccc3Oc3ccccc3)c(Cl)c2)C1=O` was -3%. The value for `CN(CCCNC(=O)C(=O)Nc1ccn(C)n1)c1cccc(F)c1` was 10%; that for `O=C(CN1CCC(c2ccc(F)c(F)c2)CC1)NCc1cccnc1` was -8%; that for `COCCN(CC(N)=O)CC(=O)NCc1ccccc1F` was 9%.

As for `O=C(Nc1nccnc1C(=O)O)c1ccc(Cl)cc1`, the “% Inhibition” value was determined as 14%. Under `Cc1ccc(S(=O)(=O)N2CCC[C@H](C(=O)NCc3cccc(NC(=O)N4CCCC4)c3)C2)s1` stands 8%.

As to `COC1CCCCC1NC(=O)c1ccc(-c2noc(C(F)(F)F)n2)cc1` (stereo not drawn), the “% Inhibition” value is listed as 8%. As to `O=c1[nH]c2nc(N3CCCCC3)ncc2c(=O)n1Cc1ccco1`, the “% Inhibition” value was -14%. The value for `COc1ccc2c(c1)[n+](CC(=O)c1ccc(-c3ccc(Br)cc3)cc1)c(CO)n2C` was 54%; that for `COc1cc(F)c(NCc2csc(C3CC3)n2)cc1OC` was -21%. The value for `Cc1ccc(S(=O)(=O)N2CCN(S(C)(=O)=O)C2)cc1` was -3%; that for `CN1CCN(C(=O)CNC(=O)c2cccc(Cl)c2)CC1` was 8%. The value for `Cc1nn(C)c(C)c1CNc1ccc2c(c1)CCC(=O)N2` was -13%.

Consider `Cc1c(NC(=O)c2ccc(-c3cccc(F)c3)o2)cccc1-c1nc2ncccc2o1`, for which the “% Inhibition” value stood at -2%. Under `FC(F)(F)c1cnc(-c2csc(NC3CCCCC3)n2)c(Cl)c1` stands 15%. With `COc1ccc(C(=O)CN2C=CCC=C2c2nc(-c3ccc(Cl)cc3)cs2)cc1`, the “% Inhibition” value was determined as 73%. Under `Cc1cc([C@H](Nc2ccccn2)c2cccnc2)c(NC(=O)c2ccccc2)s1` stands 4%; under `Cc1ccccc1S(=O)(=O)N1CCN(c2c(C)n(-c3ccccc3)c(=O)n(CC(C)C)c2=O)CC1`, 14%. For the molecule `Cc1cc(N(CCO)C2CC2)nc(C2CC2)n1`, the “% Inhibition” value turned out to be -18%. In the case of `CC(=O)N1CCN(c2nc3c(s2)C[C@@H](C(=O)NCc2ccccc2F)CC3)CC1`, the “% Inhibition” value is -22%.

As to `CCc1cc(O)nc(CN2CCCC2C(O)C(F)(F)F)n1` (stereo not drawn), the “% Inhibition” value was found to be -4%. Turning to `CCOc1cccc(NCc2c(N)ncnc2OC)c1`, the “% Inhibition” value is reported as 13%. Turning to `COc1ccc(C2=CN(CC(=O)c3ccc(Cl)cc3)C3=CCCCCN23)cc1`, the “% Inhibition” value is given as 41%.

In the case of `CCN(C(=O)[C@H]1CCOC1)c1ccc(C(F)(F)F)cc1`, the “% Inhibition” value is given as 5%. `Cc1nn(C)cc1-c1n[nH]cc1Br`: the “% Inhibition” value is 7%. The value for `C[C@H]1CCCN(S(=O)(=O)NCC(=O)Nc2ccccn2)C1` was -14%.

With `N#Cc1cc(S(=O)(=O)NCCN(C2CC2)S(=O)(=O)c2ccc(Cl)c(C#N)c2)ccc1Cl`, the “% Inhibition” value was determined as 86%. As to `O=C1CCCN1c1ccc(-c2csc(C3CC3)n2)cc1`, the “% Inhibition” value is reported as -12%. The value for `C#CCN(C(=O)NC1CCN(C(C)=O)CC1)C1CCCC1` was -12%; that for `CC[C@](O)(C(=O)N(C)Cc1ncon1)c1cccc(Cl)c1` was -13%; that for `CC(C)c1cc(=O)[nH]c(-n2nc(C3CC3)cc2NC(=O)COc2ccc3ccccc3c2)n1` was 65%. Turning to `CCn1c(=O)c(N2CCC[C@H](C(=O)NCc3ccccc3OC)C2)nc2cccnc21`, the “% Inhibition” value was determined as -3%. With `CCn1cc(C(=O)Nc2n[nH]c3ccc(C(F)(F)F)cc23)cn1`, the “% Inhibition” value is recorded as -4%. Under `COc1ccc([C@@H]2c3[nH]c4ccc(OC)cc4c3CCN2C(=O)NCc2ccc(F)cc2)cc1` stands 4%; under `Cc1nn(-c2ccccc2)c2c1[C@@H](c1ccc(C(F)(F)F)cc1)N(c1ccccc1)C(=O)N2`, 9%; under `C[C@@H](NC(=O)Nc1ccc(Cl)c(Cl)c1)C(=O)O`, 10%.

As for `CC(NC(=O)C1CCC1)C(=O)Nc1ccn(C(C)c2ccccc2)n1` (stereo not drawn), the “% Inhibition” value amounted to -6%.

For the molecule `COc1cc(NC(=O)N2CC(c3noc(-c4ccccc4)n3)C2)cc(OC)c1OC`, the “% Inhibition” value is given as 3%. Under `COc1cccc(-c2nc3n(c2C(=O)Nc2ccccc2C#N)CCS3(=O)=O)c1` stands 9%. For the molecule `c1ccc2c[n+](Cc3ccc4ccccc4n3)ccc2c1`, the “% Inhibition” value is on record as 47%. Under `Oc1csc(Cc2nc(C(F)(F)F)cs2)n1` stands -4%; under `COc1nc(N2[C@@H]3CC[C@H]2C[C@@H](OC)C3)ncc1F`, 52%; under `Cc1ccc(C(=O)N(Cc2cccc(F)c2)c2ccc(CC(=O)N[C@@H](C)c3ccccc3)cc2)cc1`, 89%. The value for `COC(=O)[C@H](C)N(C(=O)CO)c1c(C)cccc1C` was 10%; that for `CCC(C#N)(CC)c1nc(-c2cc(N)nc3ccccc23)no1` was 8%. Under `CC[C@@](C)(C(=O)NC1CCCC1)N(Cc1ccco1)C(=O)c1ccc2c(c1)OCO2` stands -9%; under `COc1cc(C(=O)Nc2scnc2C)cc(OC)c1OC`, 7%; under `CCCC(=O)N1CCC(OC(=O)c2cnc3ccc(F)cc3c2)CC1`, -10%. For the molecule `Clc1cc(CN2CC[C@@]3(CCCOC3)C2)ccc1OCCN1CCOCC1`, the “% Inhibition” value is given as 11%. Regarding `CCN1CCN(c2cccc(NC(=O)c3cc(F)cc4c(=O)c5cc(F)ccc5[nH]c34)c2)CC1`, the “% Inhibition” value worked out at 96%. Under `CCOc1ccc(C2C(C(=O)O)CCC(=O)N2C2CCCCC2)cc1` (stereo not drawn) stands 10%; under `Cn1cc(C(=O)c2nc(-c3ccccc3Cl)no2)cn1`, -5%; under `CCc1c(-c2nc(CCN(C)C(=O)c3ccoc3)no2)[nH]c2ccc(C)cc12`, -19%.

The record behind these values is ChEMBL document CHEMBL4888484, “Replenishing the malaria drug discovery pipeline: Screening and hit evaluation of the MMV Hit Generation Library 1 (HGL1) against asexual blood stage Plasmodium falciparum ,using a nano luciferase reporter read-out” (2022).
